Experimental data: ChEMBL document CHEMBL1961873, “Compounds: GSK PKIS; Assays: Nanosyn kinase panel” (2012)

Assays:
[1] = target: Sphingosine kinase 1 (Homo sapiens) (UniProt Q9NYA1); conditions: at 1 µM;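 note: mean SPHK1 inhibition value reported from the GSK PKIS kinase panel screen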
[2] = target: T1, Sphingosine kinase 2 (Homo sapiens) (UniProt Q9NRA0); conditions: at 0.1 µM
T1 sequence (whole entry): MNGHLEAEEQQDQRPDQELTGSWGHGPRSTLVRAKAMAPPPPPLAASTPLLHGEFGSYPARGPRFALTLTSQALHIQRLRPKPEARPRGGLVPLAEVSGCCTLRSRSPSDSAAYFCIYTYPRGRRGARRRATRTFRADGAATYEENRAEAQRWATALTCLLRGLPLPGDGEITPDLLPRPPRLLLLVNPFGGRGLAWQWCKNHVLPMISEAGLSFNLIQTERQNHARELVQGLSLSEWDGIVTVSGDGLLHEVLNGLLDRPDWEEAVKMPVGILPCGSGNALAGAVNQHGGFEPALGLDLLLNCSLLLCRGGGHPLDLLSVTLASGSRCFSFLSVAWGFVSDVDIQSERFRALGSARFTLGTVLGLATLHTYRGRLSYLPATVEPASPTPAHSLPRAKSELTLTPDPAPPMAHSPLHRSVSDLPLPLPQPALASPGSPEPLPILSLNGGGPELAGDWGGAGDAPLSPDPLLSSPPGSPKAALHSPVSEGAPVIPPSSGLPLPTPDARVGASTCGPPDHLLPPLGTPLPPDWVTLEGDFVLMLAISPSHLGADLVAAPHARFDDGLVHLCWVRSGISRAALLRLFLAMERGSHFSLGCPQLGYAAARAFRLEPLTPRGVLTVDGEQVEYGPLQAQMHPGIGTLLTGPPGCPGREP

[3] = target: T1, Sphingosine kinase 2 (Homo sapiens); conditions: at 1 µM
[4] = target: Casein kinase II subunit alpha (Homo sapiens) (UniProt P68400); conditions: at 0.1 µM
Chain of Casein kinase II subunit alpha (Homo sapiens) (P68400 whole entry, looked up): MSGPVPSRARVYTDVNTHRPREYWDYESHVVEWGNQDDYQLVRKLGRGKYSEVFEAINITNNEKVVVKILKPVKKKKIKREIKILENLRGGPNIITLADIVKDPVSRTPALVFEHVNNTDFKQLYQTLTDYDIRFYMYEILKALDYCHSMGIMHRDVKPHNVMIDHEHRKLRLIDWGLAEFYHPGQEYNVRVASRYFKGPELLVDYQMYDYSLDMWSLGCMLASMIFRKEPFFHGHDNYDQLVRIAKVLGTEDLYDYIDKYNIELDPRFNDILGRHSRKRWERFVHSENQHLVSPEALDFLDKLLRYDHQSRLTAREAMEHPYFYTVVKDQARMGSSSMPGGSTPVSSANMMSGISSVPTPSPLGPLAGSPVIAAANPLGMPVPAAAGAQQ

[5] = target: Casein kinase II subunit alpha (Homo sapiens) (UniProt P68400); conditions: at 1 µM
[6] = target: T2, Inhibitor of nuclear factor kappa-B kinase subunit alpha (Homo sapiens) (UniProt O15111); conditions: at 0.1 µM
T2 sequence (whole entry): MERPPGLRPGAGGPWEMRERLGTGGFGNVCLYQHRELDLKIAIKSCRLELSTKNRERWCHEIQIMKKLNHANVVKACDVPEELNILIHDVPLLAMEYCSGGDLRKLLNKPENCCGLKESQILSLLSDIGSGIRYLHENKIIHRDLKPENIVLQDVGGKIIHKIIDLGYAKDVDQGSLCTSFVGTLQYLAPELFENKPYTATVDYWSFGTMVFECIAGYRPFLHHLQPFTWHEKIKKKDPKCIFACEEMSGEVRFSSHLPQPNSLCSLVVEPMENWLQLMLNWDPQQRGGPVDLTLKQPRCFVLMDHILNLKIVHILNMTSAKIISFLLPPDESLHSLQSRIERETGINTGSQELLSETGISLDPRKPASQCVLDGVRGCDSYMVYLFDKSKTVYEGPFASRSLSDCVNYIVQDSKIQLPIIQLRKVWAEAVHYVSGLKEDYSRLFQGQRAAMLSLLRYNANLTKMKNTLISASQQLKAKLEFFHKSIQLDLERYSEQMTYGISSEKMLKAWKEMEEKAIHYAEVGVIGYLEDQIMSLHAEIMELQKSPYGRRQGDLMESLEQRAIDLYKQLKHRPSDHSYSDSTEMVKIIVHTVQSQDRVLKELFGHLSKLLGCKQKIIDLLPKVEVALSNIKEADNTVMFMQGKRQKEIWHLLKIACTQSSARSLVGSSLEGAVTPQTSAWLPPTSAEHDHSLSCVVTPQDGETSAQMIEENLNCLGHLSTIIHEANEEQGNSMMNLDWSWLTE

[7] = target: T2, Inhibitor of nuclear factor kappa-B kinase subunit alpha (Homo sapiens); conditions: at 1 µM
[8] = target: T3, Inhibitor of nuclear factor kappa-B kinase subunit beta (Homo sapiens) (UniProt O14920); conditions: at 0.1 µM
T3 sequence (whole entry): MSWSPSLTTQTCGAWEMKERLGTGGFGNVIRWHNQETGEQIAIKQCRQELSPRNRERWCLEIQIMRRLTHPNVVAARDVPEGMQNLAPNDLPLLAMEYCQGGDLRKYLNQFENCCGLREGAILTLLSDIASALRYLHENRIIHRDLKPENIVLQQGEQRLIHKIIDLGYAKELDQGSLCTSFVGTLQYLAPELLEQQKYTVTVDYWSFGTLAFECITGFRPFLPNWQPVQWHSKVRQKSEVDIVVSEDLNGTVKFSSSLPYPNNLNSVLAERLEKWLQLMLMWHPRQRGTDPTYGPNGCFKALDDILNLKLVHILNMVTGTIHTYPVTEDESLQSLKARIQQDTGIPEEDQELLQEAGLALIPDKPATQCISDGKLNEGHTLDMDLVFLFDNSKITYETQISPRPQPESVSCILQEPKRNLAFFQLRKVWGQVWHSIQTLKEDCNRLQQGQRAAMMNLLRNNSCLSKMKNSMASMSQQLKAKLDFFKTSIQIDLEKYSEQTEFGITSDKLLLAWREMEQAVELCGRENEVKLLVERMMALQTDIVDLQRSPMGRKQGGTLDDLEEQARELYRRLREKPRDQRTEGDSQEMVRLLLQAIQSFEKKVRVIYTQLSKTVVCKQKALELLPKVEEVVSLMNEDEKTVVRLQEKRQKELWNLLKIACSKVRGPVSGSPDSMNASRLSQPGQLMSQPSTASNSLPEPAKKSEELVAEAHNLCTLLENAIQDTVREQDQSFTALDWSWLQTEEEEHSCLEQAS

[9] = target: T3, Inhibitor of nuclear factor kappa-B kinase subunit beta (Homo sapiens); conditions: at 1 µM
[10] = target: T4, Inhibitor of nuclear factor kappa-B kinase subunit epsilon (Homo sapiens) (UniProt Q14164); conditions: at 0.1 µM
T4 sequence (whole entry): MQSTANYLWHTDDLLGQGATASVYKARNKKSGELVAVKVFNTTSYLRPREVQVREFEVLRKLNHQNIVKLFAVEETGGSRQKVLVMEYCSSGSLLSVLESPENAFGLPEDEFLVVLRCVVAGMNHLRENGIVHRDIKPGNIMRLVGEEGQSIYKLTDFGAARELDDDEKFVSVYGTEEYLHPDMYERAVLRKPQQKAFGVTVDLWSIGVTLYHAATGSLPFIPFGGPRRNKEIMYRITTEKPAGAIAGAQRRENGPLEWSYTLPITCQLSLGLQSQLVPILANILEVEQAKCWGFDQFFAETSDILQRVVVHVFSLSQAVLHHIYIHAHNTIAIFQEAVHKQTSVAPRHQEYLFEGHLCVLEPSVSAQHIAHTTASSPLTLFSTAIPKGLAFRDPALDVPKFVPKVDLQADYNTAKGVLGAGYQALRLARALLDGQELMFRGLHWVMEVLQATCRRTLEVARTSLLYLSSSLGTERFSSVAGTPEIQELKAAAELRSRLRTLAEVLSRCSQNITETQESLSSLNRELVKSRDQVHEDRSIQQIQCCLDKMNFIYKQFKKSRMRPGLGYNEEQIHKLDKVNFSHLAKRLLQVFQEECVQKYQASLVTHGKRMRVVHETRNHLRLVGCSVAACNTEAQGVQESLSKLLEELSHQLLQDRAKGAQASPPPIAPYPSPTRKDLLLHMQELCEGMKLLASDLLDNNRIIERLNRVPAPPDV

[11] = target: T4, Inhibitor of nuclear factor kappa-B kinase subunit epsilon (Homo sapiens); conditions: at 1 µM
[12] = target: T5, Serine/threonine-protein kinase Nek1 (Homo sapiens) (UniProt Q96PY6); conditions: at 0.1 µM
T5 sequence (whole entry): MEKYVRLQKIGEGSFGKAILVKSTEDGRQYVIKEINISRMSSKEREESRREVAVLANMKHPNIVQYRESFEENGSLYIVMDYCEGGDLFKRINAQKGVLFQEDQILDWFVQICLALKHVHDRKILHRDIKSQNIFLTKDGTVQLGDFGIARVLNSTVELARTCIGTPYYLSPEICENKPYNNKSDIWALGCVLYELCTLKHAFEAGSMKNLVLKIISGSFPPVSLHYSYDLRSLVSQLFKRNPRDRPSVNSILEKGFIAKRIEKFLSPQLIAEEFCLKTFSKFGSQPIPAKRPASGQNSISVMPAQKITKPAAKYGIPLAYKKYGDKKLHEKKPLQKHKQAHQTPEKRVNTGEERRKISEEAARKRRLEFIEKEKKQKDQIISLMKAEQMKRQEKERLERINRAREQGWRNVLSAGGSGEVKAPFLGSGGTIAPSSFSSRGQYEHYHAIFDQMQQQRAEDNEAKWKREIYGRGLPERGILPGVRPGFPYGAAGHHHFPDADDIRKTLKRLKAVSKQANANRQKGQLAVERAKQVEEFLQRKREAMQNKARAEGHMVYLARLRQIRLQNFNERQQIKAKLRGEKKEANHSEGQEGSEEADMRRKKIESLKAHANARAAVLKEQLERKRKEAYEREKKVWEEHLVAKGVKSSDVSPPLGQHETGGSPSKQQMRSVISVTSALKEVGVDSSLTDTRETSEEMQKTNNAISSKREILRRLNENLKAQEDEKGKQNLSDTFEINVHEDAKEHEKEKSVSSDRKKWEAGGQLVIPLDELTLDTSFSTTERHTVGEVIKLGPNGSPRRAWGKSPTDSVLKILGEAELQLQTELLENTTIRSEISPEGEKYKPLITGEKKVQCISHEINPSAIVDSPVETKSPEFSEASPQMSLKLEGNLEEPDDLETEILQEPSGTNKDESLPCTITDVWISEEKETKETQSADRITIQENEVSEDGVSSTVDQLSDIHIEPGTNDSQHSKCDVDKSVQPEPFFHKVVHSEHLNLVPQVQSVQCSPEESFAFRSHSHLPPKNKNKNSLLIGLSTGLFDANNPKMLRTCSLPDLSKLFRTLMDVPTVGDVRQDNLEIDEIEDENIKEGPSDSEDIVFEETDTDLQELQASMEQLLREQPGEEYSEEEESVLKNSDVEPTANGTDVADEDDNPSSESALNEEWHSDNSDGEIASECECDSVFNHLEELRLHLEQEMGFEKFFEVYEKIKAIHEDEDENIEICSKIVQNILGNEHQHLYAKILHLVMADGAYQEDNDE

[13] = target: T5, Serine/threonine-protein kinase Nek1 (Homo sapiens); conditions: at 1 µM
[14] = target: T6, Serine/threonine-protein kinase Nek2 (Homo sapiens) (UniProt P51955); conditions: at 0.1 µM
T6 sequence (whole entry): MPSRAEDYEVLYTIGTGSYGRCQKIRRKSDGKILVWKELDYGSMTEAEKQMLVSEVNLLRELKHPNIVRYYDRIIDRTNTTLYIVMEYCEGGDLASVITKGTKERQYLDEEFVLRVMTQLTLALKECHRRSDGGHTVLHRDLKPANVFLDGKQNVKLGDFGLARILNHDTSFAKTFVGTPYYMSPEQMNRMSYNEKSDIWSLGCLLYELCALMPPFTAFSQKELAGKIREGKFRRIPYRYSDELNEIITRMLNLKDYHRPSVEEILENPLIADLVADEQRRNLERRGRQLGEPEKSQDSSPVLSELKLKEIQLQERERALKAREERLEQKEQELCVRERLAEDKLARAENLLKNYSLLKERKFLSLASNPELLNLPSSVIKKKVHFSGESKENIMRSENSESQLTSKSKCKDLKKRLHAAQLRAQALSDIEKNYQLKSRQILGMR

[15] = target: T6, Serine/threonine-protein kinase Nek2 (Homo sapiens); conditions: at 1 µM
[16] = target: Serine/threonine-protein kinase Nek6 (Homo sapiens) (UniProt Q9HC98); conditions: at 0.1 µM
Chain of Serine/threonine-protein kinase Nek6 (Homo sapiens) (Q9HC98 whole entry): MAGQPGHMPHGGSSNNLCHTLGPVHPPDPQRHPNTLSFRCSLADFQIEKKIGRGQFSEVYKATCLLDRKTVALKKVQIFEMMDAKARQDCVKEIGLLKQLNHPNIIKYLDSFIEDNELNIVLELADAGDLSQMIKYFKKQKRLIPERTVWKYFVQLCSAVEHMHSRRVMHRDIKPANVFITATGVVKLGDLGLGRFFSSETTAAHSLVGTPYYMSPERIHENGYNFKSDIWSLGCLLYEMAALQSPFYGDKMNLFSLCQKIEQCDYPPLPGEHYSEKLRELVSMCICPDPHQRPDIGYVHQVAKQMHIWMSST

[17] = target: Serine/threonine-protein kinase Nek6 (Homo sapiens) (UniProt Q9HC98); conditions: at 1 µM
[18] = target: Serine/threonine-protein kinase Nek7 (Homo sapiens) (UniProt Q8TDX7); conditions: at 0.1 µM
Chain of Serine/threonine-protein kinase Nek7 (Homo sapiens) (Q8TDX7 whole entry, looked up): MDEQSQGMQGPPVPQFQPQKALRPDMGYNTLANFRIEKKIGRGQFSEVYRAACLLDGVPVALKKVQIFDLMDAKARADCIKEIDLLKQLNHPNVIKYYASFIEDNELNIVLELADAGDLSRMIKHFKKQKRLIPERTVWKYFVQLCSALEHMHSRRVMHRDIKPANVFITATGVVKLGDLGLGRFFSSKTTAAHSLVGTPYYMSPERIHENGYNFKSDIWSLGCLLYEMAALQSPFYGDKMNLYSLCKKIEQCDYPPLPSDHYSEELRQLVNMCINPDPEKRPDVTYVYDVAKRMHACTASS

[19] = target: Serine/threonine-protein kinase Nek7 (Homo sapiens) (UniProt Q8TDX7); conditions: at 1 µM
[20] = target: T7, Serine/threonine-protein kinase Nek9 (Homo sapiens) (UniProt Q8TD19); conditions: at 0.1 µM;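 note: reported value is the mean percent inhibition of NEK9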
T7 sequence (whole entry): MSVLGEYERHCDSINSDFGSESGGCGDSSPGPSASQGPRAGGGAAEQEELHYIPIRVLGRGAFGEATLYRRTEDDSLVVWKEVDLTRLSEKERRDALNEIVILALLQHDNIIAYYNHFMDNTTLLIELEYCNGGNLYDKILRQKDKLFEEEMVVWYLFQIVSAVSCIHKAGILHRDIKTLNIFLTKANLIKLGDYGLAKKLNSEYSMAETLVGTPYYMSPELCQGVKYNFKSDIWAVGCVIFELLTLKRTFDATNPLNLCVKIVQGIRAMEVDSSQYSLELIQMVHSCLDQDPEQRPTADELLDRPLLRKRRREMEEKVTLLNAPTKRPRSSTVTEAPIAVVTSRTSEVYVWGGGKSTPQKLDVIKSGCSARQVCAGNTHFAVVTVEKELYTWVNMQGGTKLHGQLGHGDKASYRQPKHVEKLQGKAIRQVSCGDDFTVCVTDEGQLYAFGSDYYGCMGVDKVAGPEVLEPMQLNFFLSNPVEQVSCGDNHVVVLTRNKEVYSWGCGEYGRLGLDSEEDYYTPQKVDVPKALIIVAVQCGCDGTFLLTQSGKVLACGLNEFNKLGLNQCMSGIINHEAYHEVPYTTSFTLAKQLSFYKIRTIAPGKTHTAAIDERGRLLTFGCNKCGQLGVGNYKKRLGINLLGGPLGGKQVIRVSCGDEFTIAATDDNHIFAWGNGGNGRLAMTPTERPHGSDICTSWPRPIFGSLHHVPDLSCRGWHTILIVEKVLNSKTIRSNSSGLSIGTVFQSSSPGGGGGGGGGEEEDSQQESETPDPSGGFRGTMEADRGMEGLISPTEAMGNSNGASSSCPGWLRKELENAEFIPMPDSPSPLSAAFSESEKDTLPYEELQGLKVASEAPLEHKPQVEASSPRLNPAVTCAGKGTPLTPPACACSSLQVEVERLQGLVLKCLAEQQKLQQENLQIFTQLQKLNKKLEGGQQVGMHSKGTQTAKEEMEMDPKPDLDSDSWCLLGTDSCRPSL

Chain of Sphingosine kinase 1 (Homo sapiens) (Q9NYA1 whole entry): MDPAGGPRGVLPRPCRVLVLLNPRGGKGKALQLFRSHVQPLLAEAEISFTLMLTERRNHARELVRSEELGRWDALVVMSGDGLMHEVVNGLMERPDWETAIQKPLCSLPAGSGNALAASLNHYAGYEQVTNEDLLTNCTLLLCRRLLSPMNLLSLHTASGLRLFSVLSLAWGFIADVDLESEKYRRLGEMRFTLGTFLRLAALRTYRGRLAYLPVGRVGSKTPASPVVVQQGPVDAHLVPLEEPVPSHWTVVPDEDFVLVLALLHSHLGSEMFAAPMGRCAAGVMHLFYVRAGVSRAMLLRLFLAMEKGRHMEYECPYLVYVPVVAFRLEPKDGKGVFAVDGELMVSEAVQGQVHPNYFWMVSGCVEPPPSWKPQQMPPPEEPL

Row | SMILES | inhibition [1] | inhibition [2] | inhibition [3] | inhibition [4] | inhibition [5] | inhibition [6] | inhibition [7] | inhibition [8] | inhibition [9] | inhibition [10] | inhibition [11] | inhibition [12] | inhibition [13] | inhibition [14] | inhibition [15] | inhibition [16] | inhibition [17] | inhibition [18] | inhibition [19] | inhibition [20]
1 | O=C1Nc2ccc(C(=O)c3ccco3)cc2C1=Cc1cc(Cl)c(O)c(Cl)c1 | -1.68% | 1.43% | 1.2% | 18% | 55.2% | 2.59% | 8.32% | 5.21% | 2.45% | 24.9% | 52% | 1.66% | 6.79% | 5.56% | 3.76% | -0.24% | 0.61% | 3.27% | 3.97% | 6.51%
2 | CS(=O)(=O)CCN(CC#N)Cc1ccc(-c2ccc3ncnc(Nc4ccc(OCc5cccc(F)c5)c(Cl)c4)c3c2)o1 | -0.02% | -0.3% | -0.75% | 5.37% | 1.72% | 4.16% | 2.09% | 3.6% | 3.73% | 1.37% | 1.93% | 0.91% | 1.78% | 3.59% | 2.16% | 2.16% | -0.23% | 2.49% | 7.27% | 2.5%
